Data: PubChem BioAssay
For some of these results: Results with a measured potency or affinity are listed apart. The source made the active and inactive calls.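 The calls were made as follows, unless noted: active = compound raising the membrane signal above positive-control mean plus 3 SD in both repeats, and a primary screen hit; inactive = the rest.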

Experiments:
[1] = test system: TRPC4 beta (transient receptor potential cation channel C4), mouse; assay: TRPC4 cation channel opening, retest – cell-based, Fluo4 calcium, HEK293 TRPC4beta/mu-opioid, duplicates, 10 µM, confirmation (AID 2426;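 active = fluorescence ratio normalized to control raised more than 50% in primary screen plus both repeat runs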); conditions: Fluo4 calcium fluorescence, at 10 µM; active compounds read high
[2] = test system: transient receptor potential cation channel C4 beta (TRPC4), mouse; assay: TRPC4 cation channel opening, second retest – cell-based, second round, Fluo4, HEK293 TRPC4beta/mu-opioid, 1 µM, confirmation (AID 2461;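 active = primary screen active and over 50% activation in each of two duplicate runs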); conditions: Fluo4 calcium fluorescence, at 1 µM; active compounds read high
[3] = test system: TRPC4 (transient receptor potential cation channel C4 beta), mouse; assay: potentiation of DAMGO EC20 TRPC4 response – cell-based, second round, Fluo-4, HEK293 TRPC4beta/mu-opioid, 1 µM, confirmation (AID 2554;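 active = primary screen hit whose fluorescence ratio, in both repeats, exceeds the weak agonist control mean by 3 SD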); conditions: DAMGO EC20, Fluo-4 calcium flux, at 1 µM; active compounds read high
[4] = test system: TRPC4 beta (transient receptor potential cation channel C4), mouse; assay: potentiation of DAMGO EC20 TRPC4 response – cell-based, Fluo-4, HEK293 TRPC4beta/mu-opioid, confirmation (AID 2555;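 active = primary screen hit whose calcium fluorescence ratio, in both repeats, exceeds the weak agonist control mean by 3 SD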); conditions: DAMGO EC20, Fluo-4 calcium flux, at 10 µM; active compounds read high
[5] = biological target: Short transient receptor potential channel 4 (Mus musculus) (UniProt Q9QUQ5); assay: blockers of DAMGO-evoked TRPC4 calcium flux – cell-based, Fluo4, HEK293 TRPC4beta/mu-opioid, confirmation (AID 2636;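 active = calcium signal cut by more than 3 SD below the full-agonist control yet still positive, in both repeats and the earlier primary screen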); conditions: at 10 µM; active compounds read high
Chain of Short transient receptor potential channel 4 (Mus musculus) (Q9QUQ5 whole entry, looked up): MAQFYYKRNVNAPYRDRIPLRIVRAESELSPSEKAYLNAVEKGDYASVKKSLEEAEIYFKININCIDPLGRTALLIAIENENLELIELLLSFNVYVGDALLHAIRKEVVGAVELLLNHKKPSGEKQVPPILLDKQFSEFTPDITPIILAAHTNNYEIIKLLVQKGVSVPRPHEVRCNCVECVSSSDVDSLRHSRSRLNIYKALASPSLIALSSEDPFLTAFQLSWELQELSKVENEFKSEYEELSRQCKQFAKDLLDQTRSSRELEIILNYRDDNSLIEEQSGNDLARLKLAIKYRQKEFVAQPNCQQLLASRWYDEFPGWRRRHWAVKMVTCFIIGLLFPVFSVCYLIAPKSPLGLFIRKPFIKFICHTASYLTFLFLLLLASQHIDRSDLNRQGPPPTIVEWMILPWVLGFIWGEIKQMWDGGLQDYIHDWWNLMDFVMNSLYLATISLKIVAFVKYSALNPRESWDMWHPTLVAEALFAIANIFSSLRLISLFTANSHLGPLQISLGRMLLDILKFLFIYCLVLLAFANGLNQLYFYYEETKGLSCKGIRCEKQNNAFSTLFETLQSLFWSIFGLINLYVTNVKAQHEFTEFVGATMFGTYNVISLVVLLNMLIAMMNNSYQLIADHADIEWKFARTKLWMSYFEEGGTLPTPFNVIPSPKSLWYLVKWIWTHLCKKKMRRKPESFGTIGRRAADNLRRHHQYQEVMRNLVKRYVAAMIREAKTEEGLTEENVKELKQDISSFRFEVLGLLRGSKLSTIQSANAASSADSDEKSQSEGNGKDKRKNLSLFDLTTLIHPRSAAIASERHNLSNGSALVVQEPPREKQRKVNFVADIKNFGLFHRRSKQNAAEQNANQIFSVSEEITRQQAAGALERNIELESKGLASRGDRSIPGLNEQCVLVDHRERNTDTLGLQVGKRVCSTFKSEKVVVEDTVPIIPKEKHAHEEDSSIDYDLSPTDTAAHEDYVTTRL

[6] = biological target: Short transient receptor potential channel 4 (Mus musculus) (UniProt Q9QUQ5); assay: blockers of DAMGO-evoked TRPC4 calcium flux – cell-based, second round, Fluo4, HEK293 TRPC4beta/mu-opioid, 1 µM, confirmation (AID 2637;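 active = calcium signal ratio cut to more than 3 SD under the fully stimulated control mean yet still positive, in both repeats and the primary screen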;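 as to inhibition: percent of integrated ratio relative to wells lacking test compound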); conditions: at 1 µM; active compounds read high
[7] = biological target: Short transient receptor potential channel 4 (Mus musculus) (UniProt Q9QUQ5); assay: calcium entry via TRPC4 opening agents – cell-based, HEK293 TRPC4/mu-opioid, Fluo-4 calcium, dose response (AID 434937;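 active = primary screen activator hit with a dose response curve and TRPC4 channel activation at any tested dose; inactive = no activation, no dose response, or not a primary hit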)
[8] = biological target: Short transient receptor potential channel 4 (Mus musculus) (UniProt Q9QUQ5); assay: potentiation of DAMGO-evoked TRPC4 calcium signal – cell-based, HEK293 TRPC4/mu-opioid, Fluo-4 calcium, EC20 DAMGO, dose response (AID 434941;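 active = earlier screen potentiator hit that boosts the TRPC4 ion channel at some dose, with a dose response; inactive = no potentiation, no dose response, or not a prior hit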;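 also: calcium entry triggered by an EC20 dose of DAMGO at the co-expressed mu-opioid receptor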)
[9] = biological target: Short transient receptor potential channel 6 (Mus musculus) (UniProt Q61143); assay: TRPC6 blockade by TRPC4 inhibitor hits – cell-based, HEK293, membrane potential dye, duplicate, selectivity assay for TRPC4 inhibitor project, confirmation (AID 434948;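 active = active in primary screen and both duplicates, each dropping signal beyond three positive-control SD with fluorescence still positive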); conditions: HEK293 TRPC6, membrane potential dye fluorescence, at 10 µM, stimulated with maximal-effect acetylcholine; active compounds read high
Chain of Short transient receptor potential channel 6 (Mus musculus) (Q61143 whole entry, looked up): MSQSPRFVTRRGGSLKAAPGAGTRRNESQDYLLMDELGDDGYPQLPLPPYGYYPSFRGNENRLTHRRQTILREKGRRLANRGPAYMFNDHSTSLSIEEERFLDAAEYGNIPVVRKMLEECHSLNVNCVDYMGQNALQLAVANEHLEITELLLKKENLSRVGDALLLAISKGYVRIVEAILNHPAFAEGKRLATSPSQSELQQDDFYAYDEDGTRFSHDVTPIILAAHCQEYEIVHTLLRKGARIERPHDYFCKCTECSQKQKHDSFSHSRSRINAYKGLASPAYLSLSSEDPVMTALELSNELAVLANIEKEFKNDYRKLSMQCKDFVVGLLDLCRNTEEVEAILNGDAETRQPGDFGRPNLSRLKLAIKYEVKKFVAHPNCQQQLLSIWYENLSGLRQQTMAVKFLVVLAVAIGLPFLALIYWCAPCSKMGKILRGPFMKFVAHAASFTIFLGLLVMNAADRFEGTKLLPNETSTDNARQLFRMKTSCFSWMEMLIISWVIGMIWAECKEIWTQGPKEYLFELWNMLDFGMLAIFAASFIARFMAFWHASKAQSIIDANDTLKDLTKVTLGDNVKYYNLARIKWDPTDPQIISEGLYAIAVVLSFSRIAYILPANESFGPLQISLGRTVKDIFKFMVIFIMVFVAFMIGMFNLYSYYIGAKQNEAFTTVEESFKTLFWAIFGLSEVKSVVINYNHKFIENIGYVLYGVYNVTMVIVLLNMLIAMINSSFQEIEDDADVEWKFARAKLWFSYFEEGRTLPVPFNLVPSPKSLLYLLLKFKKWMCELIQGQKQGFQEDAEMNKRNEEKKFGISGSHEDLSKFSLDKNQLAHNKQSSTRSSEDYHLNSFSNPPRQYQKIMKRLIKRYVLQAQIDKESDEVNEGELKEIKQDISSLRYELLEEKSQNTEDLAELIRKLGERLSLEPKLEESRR

[10] = biological target: Short transient receptor potential channel 6 (Mus musculus) (UniProt Q61143); assay: TRPC6 opening by TRPC4 activator hits – cell-based, HEK293, membrane potential dye, duplicate, selectivity assay for TRPC4 activator project, confirmation (AID 434950;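 active = membrane potential signal rise above negative control mean plus 3 SD in both duplicates, also active in the earlier TRPC4 screen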); conditions: HEK293 TRPC6, membrane potential fluorescence, at 10 µM; activation: active compounds read high; outcome: activation
[11] = biological target: Short transient receptor potential channel 6 (Mus musculus) (UniProt Q61143); assay: positive modulators of mouse TRPC6 channel – HEK293 cells, membrane potential dye, duplicate, selectivity assay for TRPC4 potentiator project, confirmation (AID 434952); conditions: HEK293 TRPC6, membrane potential dye fluorescence, at 10 µM, maximal acetylcholine added after compound; active compounds read high
[12] = biological target: Short transient receptor potential channel 4 (Mus musculus) (UniProt Q9QUQ5); assay: calcium flux activators in TRPC4/5HT1a cells, counter-screen for TRPC4 activator project, cell-based, second counter screen, HEK293 TRPC4/5HT1a, Fluo-4 (AID 434977;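 active = calcium signal rise above buffer-control mean plus 5 SD in both duplicates, and also a hit in the primary screen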); conditions: Fluo-4 calcium flux, at 10 µM; active compounds read high
[13] = serotonin-gated TRPC4 signal block – cell-based, second counter screen, HEK293 TRPC4/5HT1a, Fluo-4, counter-screen for TRPC4 inhibitor project, confirmation (AID 434978;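 active = primary screen active whose calcium signal fell more than 3 SD beyond the full-serotonin control mean in both duplicate plates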;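 as to outcome: serotonin given first at submaximal then at maximal dose after compound preincubation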); conditions: Fluo-4 calcium flux, at 10 µM, serotonin added to trigger calcium flux; active compounds read high
[14] = test system: TRPC4 (mouse), co-expressed with 5HT1a in HEK293; assay: enhancement of serotonin-evoked TRPC4 response – cell-based, second counter screen, HEK293 TRPC4/5HT1a, Fluo-4, counter-screen for TRPC4 potentiator project, confirmation (AID 434979;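 active = signal rise over 3 SD above mean of control wells given weak agonist, in both repeats and first screen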); conditions: Fluo-4 calcium flux, at 10 µM, serotonin added at its EC20 dose; active compounds read high
[15] = nonspecific calcium rise without TRPC4 – cell-based, HEK293 mu-opioid receptor line, counter-screen for TRPC4 activator project, confirmation (AID 449723;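 active = hit in primary screen, with calcium signal over 5 SD above buffer well mean in both duplicates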;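 also: counter screen cells carry the mu-opioid receptor alone and lack TRPC4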); conditions: HEK293 mu-opioid cells, Fluo-4 calcium fluorescence, at 10 µM; active compounds read high
[16] = nonspecific potentiation of DAMGO calcium response – cell-based, HEK293 mu-opioid receptor line, counter-screen for TRPC4 allosteric potentiator project, confirmation (AID 449724;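 active = calcium signal rise more than 3 SD above the low-dose agonist control mean, in both duplicate plates and the primary screen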); conditions: HEK293 mu-opioid receptor cells, Fluo-4 calcium flux, at 10 µM, compound added before EC20 DAMGO stimulus; active compounds read high

Measured: inhibition

CC1(c2ccccc2)CC(C)(C)N(C(=O)C2CCCO2)c2ccccc21 (stereo unspecified)
active: [5] 90% | [13] 38.3%
inactive: all other assays above

CCOC(=O)C1CCN(CC(O)COc2ccc(C(C)(C)C)cc2)CC1 (stereo unspecified)
active: [13] 41.5%
inactive: all other assays above

Cc1nn(-c2nc3ccccc3n2Cc2ccccc2)c2c1C(=O)CC(C)(C)C2
active: [5] 72% | [13] 13.5%
inactive: all other assays above

COc1cccc(NC(=O)CCC(=O)N2CC(C)Oc3ccc(C)cc32)c1 (stereo unspecified)
active: [5] 85% | [13] 42.1%
inactive: all other assays above

COc1ccc(NC(=O)c2c[nH]n3c(=O)cc(C4CCN(C(=O)OC(C)(C)C)CC4)nc23)cc1Cl
active: [5] 86% | [6] 41% | [13] 40.1%
inactive: all other assays above

Clc1ccc(CN2C3=NCCN3c3ccccc32)cc1Cl
active: [6] 65% | [13] 20.3%
inactive: all other assays above

COc1ccccc1N1CCc2c(C)nc3c(OC)cccc3c21
active: [5] 92% | [6] 44% | [9] 29% | [13] 16.3%
inactive: all other assays above

CCCOc1ccc(Br)cc1/C=N/O
active: [6] 54%
inactive: all other assays above

CCCc1cc(=O)[nH]c(SCC(=O)Nc2sc3c(c2C#N)CCCC3)n1
active: [5] 85%
inactive: all other assays above

Cc1ccc(NC(=O)CNc2ccccc2CN(C)C2CCCCC2)cc1
active: [5] 76% | [13] 33.5%
inactive: all other assays above

Cc1cccc(NC(=O)CSc2nnc(-c3cc(C)n(-c4ccccc4)c3C)o2)c1C
active: [5] 78% | [13] 16.2%
inactive: all other assays above

O=C(c1cccc(C(=O)N2CCN(c3ccc(F)cc3)CC2)c1)N1CCN(c2ccc(F)cc2)CC1
active: [5] 88% | [6] 53% | [13] 42%
inactive: all other assays above

OC1(c2ccc(F)cc2)CCN(Cc2ccccc2)C1 (stereo unspecified)
active: [5] 98% | [6] 55% | [13] 18.4%
inactive: all other assays above

CCn1c(=N)n(CC(=O)c2ccc(Br)s2)c2ccccc21
active: [9] 59%
inactive: all other assays above

CCn1c(=O)n(CCOC)c(=O)c2c3c(sc21)CCCC3
active: [5] 91% | [6] 58% | [13] 16.2%
inactive: all other assays above

CCOC(=O)c1c(NC(=O)/C=C/C(=O)O)sc(C)c1-c1ccc(C(C)(C)C)cc1
active: [13] -6.26%
inactive: all other assays above

CCCCOc1ccc(CSCCN=C(N)N)cc1
active: [5] 88% | [6] 42% | [13] 40.1%
inactive: all other assays above

CCOC(=O)c1cc(C#N)c(N2CCCCC2)nc1-c1ccccc1
active: [5] 93%
inactive: all other assays above

COC(=O)CSc1nnc(-c2sc3cc(OC)ccc3c2Cl)n1C
active: [5] 95% | [6] 59%
inactive: all other assays above

COc1cccc(O)c1CN1CCCC(C(=O)c2cccc(C(F)(F)F)c2)C1 (stereo unspecified)
active: [5] 70% | [13] 34.3%
inactive: all other assays above

c1ccc(Cn2c(NCc3ccco3)nc3ccccc32)cc1
active: [5] 95% | [6] 75% | [13] 25.2%
inactive: all other assays above

Oc1ccc(Nc2nc(N3CCCC3)c3ccccc3n2)cc1
active: [5] 95% | [9] 39.5% | [13] 36.8%
inactive: all other assays above

C=CCN1CCN(C(c2cccc(OC)c2OC)c2nnnn2CCC(C)C)CC1 (stereo unspecified)
active: [5] 51%
inactive: all other assays above

O=C(O)c1cc(NN=C2c3ccccc3-c3ccccc32)ccc1Cl
active: [5] 98% | [9] 32% | [13] 11.8%
inactive: all other assays above

CSc1nsc(NC(=O)Cc2ccccc2)n1
active: [5] 93%
inactive: all other assays above

Cc1cccc(C)c1-n1cccc1/C=C1\SC(=S)N(c2cccc(C(=O)O)c2)C1=O
active: [5] 89% | [13] 23.2%
inactive: all other assays above

COc1cccc(C(=O)C2CCCN(Cc3cccn3-c3ccccn3)C2)c1 (stereo unspecified)
active: [5] 44% | [9] 38% | [13] 35.6%
inactive: all other assays above

O=C(NCCN1CCOCC1)c1cc2sccc2n1Cc1ccc(F)cc1
active: [5] 74% | [6] 49% | [13] 33.8%
inactive: all other assays above

CN1/C(=C\C(=O)C[n+]2ccc3ccccc3c2)C(C)(C)c2ccccc21
active: [5] 96%
inactive: all other assays above

CCOC(=O)CSc1nc2ccccc2c(=O)n1CC1CCCC1
active: [5] 84% | [13] 18.3%
inactive: all other assays above

CCCN1CN(Cc2ccco2)c2nc3ccccc3n2C1
active: [5] 96% | [6] 53% | [13] 25%
inactive: all other assays above
